# From PubChem BioAssay AID434973 (Sanford-Burnham Center for Chemical Genomics, 2010)
# Out of some 330,000 compounds screened, about 4,900 (1.5%) were called active. What follows is part of a selection rich in actives, with near analogues and random picks from the rest. Unmarked numbers belong to inactive results.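 Rule for the calls: active = inhibition above about 50% at the single test dose (limit read from the data); inactive = the rest.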
# Target: Sentrin-specific protease 7 (Homo sapiens) (UniProt Q9BQF6)
# Assay: blockers of human SENP7 peptidase activity – biochemical, luminescence, uHTS, primary screen (AID 434973);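 note: plate controls were DMSO with enzyme for no effect and no enzyme buffer wells for full effect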
# Details: recombinant SENP7, Z-RLRGG-aminoluciferin luminescence, 40 min; at 5 µM; stronger effect = higher value
row,Compound,inhibition
1,O=C(COC(=O)/C=C/c1cccs1)NC1CCCCC1,6.28%
2,COc1ccc(OCC(=O)Nc2ccc(NC(=O)c3ccco3)c(C)c2)cc1,-4.14%
3,CC(=O)Nc1ccc(CN2CCC(Oc3ccc(C(=O)N4CCCC4)cc3)CC2)cc1,0.753%
4,COc1cc(/C=C(\C#N)c2nc3c(s2)CC(C)CC3)ccc1O (stereo unspecified),2.43%
5,CCO[C@@H]1OC(C(=O)NC2CC2)=C[C@H](C)[C@H]1CCCO,6.12%
6,CC(C)(C)C1CCC(OC(=O)CCC(=O)Nc2ccccc2)CC1 (stereo unspecified),3.21%
7,Cc1ccn2cc(C(=O)NC3CCN(Cc4ccccc4)CC3)nc2c1,5.68%
8,COc1ccc(/C=N/NC(=O)c2cc(-c3cccc(C)c3)nc3ccccc23)cc1O,7.7%
9,CCCn1c(N)c(C(=O)CSc2nnc(-c3cccnc3)n2-c2ccc(C)cc2C)c(=O)[nH]c1=O,2.06%
10,Clc1ccc(-c2cc(-c3ccccn3)on2)c(Cl)c1,99.4% (active)
11,CCOc1cc(/C=C/C(=O)OCC(=O)NCCN2C(=O)CSC2=O)ccc1OCC(C)C,4.69%
12,O=C(O)Cc1ccc(NC(=O)Nc2cccc3ccccc23)cc1,18.4%
13,Cc1cnc(NC(=O)c2ccccn2)s1,82.8% (active)
14,Cc1ccc(/C=N/NC(=O)c2sccc2OCc2ccc(F)cc2)cc1,-13.6%
15,COc1cccc(C(=O)Nc2nnc(S(=O)(=O)N3CCCCC3)s2)c1,11.4%
16,Cc1cc(C)cc(NC(=O)N2CCCCCCC2)c1,0.706%
17,O=C(OCc1ccc(Br)cc1)c1cccc(-c2nnc(-c3ccccc3)o2)c1,23.5%
18,CN(C)S(=O)(=O)c1cc(C(=O)Nc2ccn(C)n2)c(Cl)cc1Cl,-0.713%
19,COc1ccccc1N=Cc1c(O)c2ccccc2oc1=O,88% (active)
20,O=C(O)c1ccc(/C=N/Nc2nc(N3CCCCC3)nc(N3CCCCC3)n2)cc1,-3.32%
21,CC1CCN(S(=O)(=O)c2ccc(S(=O)(=O)NCc3ccco3)cc2)CC1,-4.7%
22,O=C(Nc1nnc(C2CC2)s1)c1cc(Cl)sc1Cl,5.7%
23,COc1cc(/C=N/NC(=O)CCc2n[nH]c(=O)[nH]c2=O)ccc1O,2%
24,CC(=O)NNC1=Nc2ccccc2N(C)C(C)C1 (stereo unspecified),1.41%

row,Compound,inhibition
1,O=C(NC(=O)c1ccccc1)Nc1ccccc1O,55.8% (active)
2,COc1ccc(/C=C/c2noc(-c3ccccc3OC(C)=O)n2)cc1,87.9% (active)
3,COC(=O)c1nn(-c2cccc(Cl)c2)ccc1=O,3.97%
4,Cc1noc(C)c1CSCC(=O)Nc1nc2ccc(Oc3ccccc3)cc2s1,7.89%
5,CCNC(=S)N1CCC(c2nc3cc(C)c(C)cc3[nH]2)CC1,1.02%
6,COc1ccc(/C=C2/S/C(=N/N=C3\CC4CCC3(C)C4(C)C)NC2=O)cc1 (stereo unspecified),-4.16%
7,Cc1nnc(NC(=O)/C=C/c2ccco2)s1,-7.44%
8,Cc1ccc(-c2cn3cc(C)ccc3n2)cc1,86.5% (active)
9,CC1(C)CC(=O)C(C=NCCN2CCN(C(=S)Nc3cccc(Cl)c3)CC2)=C(O)C1,-11.9%
10,OC(CNC1CCCC1)COc1ccc(F)cc1 (stereo unspecified),7.04%
11,O=C(O)/C=C/C(=O)NNc1ccc([N+](=O)[O-])cc1,81.7% (active)
12,CCOC(=O)NNc1cc(C(F)(F)F)ccn1,13.9%
13,CCOc1ccc(NC(=O)N2CC=C(n3c(=O)[nH]c4ccccc43)CC2)cc1,4%
14,Cc1ccc(-c2ccc(/C=C(\C#N)C(N)=S)o2)c([N+](=O)[O-])c1,2.25%
15,Cc1ccc(C(=O)N/C(=C/c2cccnc2)C(=O)O)cc1,-9.12%
16,Cc1ccc(-n2c(C)cc(C(=O)CSc3nnc4ccccn34)c2C)cc1,-18.4%
17,CSC1=N/C(=C\C=C\c2cccs2)C(=O)S1,43.7%
18,O=C1COc2ccc(C(=O)COC(=O)CCOc3ccccc3)cc2N1,7.4%
19,CC(C)(C)c1cc[n+](-c2[nH]c(=O)sc2/C=N/N=C(\[O-])c2ccccc2)cc1,1.22%
20,CCN1CCN(C(C(=O)NC2CCCC2)c2cc3c(cc2[N+](=O)[O-])OCO3)CC1 (stereo unspecified),-3.92%
21,COc1ccc(C(=O)Nc2ccccc2C(=O)N/N=C/c2ccccc2OC)cc1,64.8% (active)
22,COc1ccc(C(=O)n2nc(C)c(Br)c2C)cc1OC,0.64%
23,Cn1c(-c2ccc(C(=O)c3ccccc3)s2)nc2ccccc21,98.5% (active)
24,COc1ccc([N+](=O)[O-])cc1N(CC(O)CN(CC(C)C)CC(C)C)S(=O)(=O)c1ccc(C)cc1 (stereo unspecified),3.08%

row,Compound,inhibition
1,Cc1occc1C(=O)Nc1cccc(Cn2cccn2)c1,8.79%
2,CN(C(=O)c1cc2c(=O)n3ccccc3nc2s1)C1CCCCC1,-3.91%
3,O=C(COC(=O)c1ccc(F)cc1)Nc1ccc2c(c1)OCO2,-9.15%
4,CC1CCN(C(=O)c2ccc(CSc3ccc(Cl)cc3)cc2)CC1,-2.26%
5,O=C1c2ccccc2C(=O)N1Cc1cc(-c2ccccc2Cl)no1,-0.976%
6,CCCCN=C(N)/C(C(=O)OCC)=C(\O)c1ccc(OC)cc1,13.1%
7,O=C(CC1C(=O)NCCN1CC(c1ccccc1)c1ccccc1)NCCc1cn[nH]c1 (stereo unspecified),-0.769%
8,CCOC(=O)c1ccc(Nc2cc3ccccc3c(=O)[nH]2)cc1,84.1% (active)
9,C/C(=N\Nc1nncc2ccccc12)c1ccc(Cl)c([N+](=O)[O-])c1,5.32%
10,CC(=O)c1sc(N/N=C\c2ccc(C)cc2)nc1C,17.2%
11,COc1ccc(N=C(C)c2sc3ccccc3c2O)cc1,83.7% (active)
12,Cc1ccc2cc(/C=N/Nc3ccc(C(=O)O)cc3)c(Cl)nc2c1,-6.79%
13,CC(=O)c1cccc(NC(=O)COc2ccc(S(=O)(=O)N3CCOCC3)cc2)c1,3.63%
14,COc1ccc(-c2sc3ccccc3c2-c2ccc(OCCN3CCOCC3)cc2)cc1,-12.1%
15,O=C(Nc1ccc(N2CCOCC2)cc1)c1ccc2c(c1)OCO2,16.9%
16,O=C(Cn1c(=S)nc2ccccn21)N1CCc2ccccc2C1,-0.589%
17,O=C(COc1cccc(Cl)c1)NCc1ccccc1,-0.414%
18,CC(=O)c1sc(NC(=O)CCN2C(=O)C3CC=CCC3C2=O)nc1-c1ccccc1 (stereo unspecified),0.528%
19,O=C(COC(=O)c1ccco1)Nc1ccc(Cl)cn1,4.97%
20,Fc1ccccc1-c1cc2cc3c(cc2cn1)OCO3,77.3% (active)
21,CC(C)c1c(C(=O)N/N=C/c2ccc(-c3ccccc3)cc2)nnn1-c1nonc1N,0.606%
22,CN1C/C(=C/c2cccs2)C(=O)/C(=C\c2cccs2)C1,7.35%
23,Cc1c(-c2ccccc2)n[nH]c1C(=O)N=Nc1c(O)[nH]c2ccccc12,84.6% (active)
24,O=C(Nc1ccc(NC(=O)c2cccs2)cc1)c1ccc2ccccc2c1,-6.64%

row,Compound,inhibition
1,Cc1cc(N/C=C\C(=O)c2ccc(Cl)c(Cl)c2)no1,10.2%
2,O=C(CCC(=O)c1cccs1)Nc1nc2ccccc2s1,1.54%
3,COc1ccc(CCNC(=O)C(=O)NCC2OCCN2S(=O)(=O)c2ccc(OC)c(C)c2)cc1 (stereo unspecified),2.59%
4,O=C(Nc1cccc2ccccc12)c1onc2c1CCCC2,64.8% (active)
5,Nc1ccc(-c2nnc(-c3ccc(-c4ccccc4)cc3)o2)cc1,70.3% (active)
6,COC(=O)C(C)N=Cc1ccccc1 (stereo unspecified),-4.82%
7,O=C(/C=C/c1ccc2c(c1)OCCO2)c1ccc(O)cc1,68.4% (active)
8,CCCCn1nc(C(=O)N2CCc3ccccc32)c2ccccc2c1=O,2.25%
9,CCC(=O)Nc1ccc2nn(-c3ccc(F)cc3)nc2c1,81.9% (active)
10,O=[N+]([O-])c1ccc2nc(-c3ccccn3)[nH]c2c1,70.4% (active)
11,Cc1cc(O)c(NC(=O)c2ccc(C)c([N+](=O)[O-])c2)cc1C,-7.98%
12,CSCCNCc1cn(-c2ccc(F)cc2F)nc1-c1ccccc1C,8.28%
13,COc1ccc(C2C(C(C)=O)=C(O)C(=O)N2CCc2c[nH]c3ccccc23)cc1 (stereo unspecified),0.562%
14,CCCCN(C(=O)C1=NN(c2cc(C)ccc2C)C(=O)CC1)c1c(N)n(CCC)c(=O)[nH]c1=O,1.8%
15,CC[C@]1(C(=O)OC)[C@H]2C(=O)N(C)C(=O)[C@H]2[C@H]2CN(C)C(=NCc3ccccc3)N21,0.164%
16,CCCc1ccc(OCCNC(=O)c2ccccc2Br)cc1,-1.05%
17,CCOc1ccccc1NC(=O)c1cccnc1,-1.12%
18,O=C(c1cc(COc2c(F)cccc2F)on1)N1CCSCC1,0.456%
19,Cc1cccc(NC(=O)CSc2nc3c(c(=O)[nH]2)CCC3)c1C,-1.39%
20,CCOC(=O)N1CCC(NC(=O)c2cnn3ccccc23)CC1,-0.379%
21,COc1ccc(-n2cnnc2SCC(=O)Nc2cccc([N+](=O)[O-])c2)cc1,-4.85%
22,Cc1ccc(Nc2nnc(SC(C)C(=O)NC3CC3)s2)cc1 (stereo unspecified),7.35%
23,Cc1ccc2[nH]cc(CCNC(=O)C3CCCCC3)c2c1,5.37%
24,CCc1noc(C)c1C(=O)Nc1nc2ccc(OC)cc2s1,53.6% (active)
